From PubChem BioAssay (Tox21)
Inconclusive results are not listed. A call without a number means that no potency is given here. Active and inactive are the calls of the source. Unless noted, calls follow the shape of the full dose curve.

Key:
[1] = Nuclear factor erythroid 2-related factor 2/antioxidant responsive element (Nrf2/ARE) small molecule agonists: qHTS cell viability counter screen in human keratinocytes (AID 1919968; active = well fitted curve in the direction sought with a large enough effect in the repeat runs; an effect the other way counts as inactive or inconclusive; also: nearly all actives have a fitted effect of over 55% in size; also: potency is read from the fitted curve at half-maximal effect)
Outline: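 Stably transfected HaCaT (KeratinoSens), 1,500/well. Test agents in DMSO were applied for 23 h, 37 C/5% CO2. CellTiter-Fluor was incubated 1 h before the fluorescence read.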

[2] = Nuclear factor erythroid 2-related factor 2/antioxidant responsive element (Nrf2/ARE) small molecule agonists: luciferase reporter gene qHTS assay in human keratinocytes (AID 1919969); also: nearly all actives have a fitted effect of over 35% in size; also: potency is read from the fitted curve at half-maximal effect
[3] = target: Gonadotropin-releasing hormone receptor (Homo sapiens) (UniProt P30968); test: Human gonadotropin-releasing hormone receptor (GnRHR) small molecule agonists, calcium flux assay in GnRHR-HEK293 cells (AID 1920063); also: nearly all actives have a fitted effect of over 35% in size
Outline: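 Stable human GnRHR HEK293 line. 18 h plating, then calcium dye for 1 h at 37 C. Agonist-mode compound addition from DMSO stocks; fluorescence monitored 3 min.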

[4] = target: KiSS-1 receptor (Homo sapiens) (UniProt Q969F8); test: Human kisspeptin (KISS1R) small molecule agonists, calcium flux assay in KISS1R-HEK293 cells (AID 1920064; active = well fitted curve in the direction sought with a large enough effect in the repeat runs; an effect the other way counts as inactive or inconclusive)
Outline: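 After overnight (18 h) culture at 37 C/5% CO2, human KISS1R-HEK293 cells received calcium dye for 1 h, then test compound; emission at 540 nm (excitation 480 nm) was tracked for 3 min.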

[5] = G protein-coupled receptor (GPCR) small molecule agonists, calcium flux assay: HEK293 wild type cell line counter screen (AID 1920065)
Outline: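 Following 18 h incubation at 37 C/5% CO2, plates got calcium dye for 1 h; compounds, ATP or DMSO were then pinned in and fluorescence followed kinetically (480/540 nm).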

[6] = p53 small molecule agonists, cell-based qHTS assay with human liver microsomes (AID 1963577);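 also: p53 response element beta-lactamase reporter cells with liver microsomes plus NADPH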
Outline: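 With metabolic activation: human liver microsomes (0.5 mg/mL final) plus NADPH (0.5 mg/mL final) added alongside compounds to p53RE-bla cells; 16 h 37 C exposure; beta-lactamase read by LiveBLAzer fluorescence.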

[7] = p53 small molecule agonists, cell-based qHTS assay with rat liver microsomes (AID 1963578)
Outline: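 Metabolic activation by rat liver microsomes and NADPH, each 0.5 mg/mL final, added right after compounds to p53RE-bla reporter cells (4,000/well, plated 5 h earlier). 16 h at 37 C, then LiveBLAzer substrate for 2 h at room temperature in the dark; fluorescence read-out.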

[8] = p53 small molecule agonists, cell-based qHTS assay with human liver microsomes: qHTS cell viability counter screen (AID 1963579); also: nearly all actives have a fitted effect of over 45% in size
Outline: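 Metabolic activation used human liver microsomes and NADPH, both 0.5 mg/mL final, over 16 hours at 37 C on p53RE-bla cells (4,000/well). Cytotoxicity measured by CellTiter-Glo luminescence, 30 min at room temperature.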

[9] = p53 small molecule agonists, cell-based qHTS assay with rat liver microsomes: qHTS cell viability counter screen (AID 1963580); also: nearly all actives have a fitted effect of over 45% in size; also: potency is read from the fitted curve at half-maximal effect
Outline: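 Counter screen for cytotoxicity under metabolic activation: rat liver microsomes and NADPH, 0.5 mg/mL final each, added with compounds to p53RE-bla HCT-116 cells; 16 h at 37 C, then ATP luminescence read.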

[10] = target: 5-hydroxytryptamine receptor 2A (Homo sapiens) (UniProt P28223); test: 5-hydroxytryptamine receptor 2A (HTR2A) small molecule antagonists, cell-based qHTS assay (AID 1963586); also: nearly all actives have a fitted effect of over 45% in size
Outline: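 CHO cells stably expressing human HTR2A were plated for 18 h at 37 C, then loaded with calcium dye for 1 h. Compounds were preincubated 5 min at room temperature before DOI (4 nM solution) was added. Kinetic fluorescence was read for 3 min.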

[11] = target: 5-hydroxytryptamine receptor 2A (Homo sapiens) (UniProt P28223); test: 5-hydroxytryptamine receptor 2A (HTR2A) small molecule agonists, cell-based qHTS assay (AID 1963587); also: nearly all actives have a fitted effect of over 30% in size
Outline: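 HTR2A-CHO cells, plated 18 h at 37 C/5% CO2, dye-loaded 1 h at 37 C; compounds in DMSO added by pin tool (agonist mode). Intracellular calcium flux read as kinetic fluorescence on FDSS over 2 min at 1 s intervals.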

[12] = target: Muscarinic acetylcholine receptor M1 (Homo sapiens) (UniProt P11229); test: Cholinergic receptor muscarinic 1 (CHRM1) small molecule antagonists, cell-based qHTS assay (AID 1963588); also: nearly all actives have a fitted effect of over 40% in size
Outline: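 Compounds were tested at 15 concentrations in three independent runs. Dye-loaded CHRM1-CHO cells were exposed 5 min at room temperature before stimulation by acetylcholine added at 50nM. Intracellular calcium was read kinetically on FDSS for 3 min.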

[13] = target: Muscarinic acetylcholine receptor M1 (Homo sapiens) (UniProt P11229); test: Cholinergic receptor muscarinic 1 (CHRM1) small molecule agonists, cell-based qHTS assay (AID 1963589); also: nearly all actives have a fitted effect of over 35% in size
Outline: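 Kinetic fluorescence (1 s intervals) of calcium-sensitive dye in human M1 CHO cells after compound addition; cells pre-incubated 18 h at 37 C/5% CO2 and dye-loaded 1 h.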

[14] = cAMP Responsive Elements (CRE) small molecule agonists, cell-based qHTS assay (AID 1963590)
Outline: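 Test agents in DMSO were incubated 3 h at 37 C/5% CO2 with CRE-bla HEK 293T cells seeded 18 h earlier; LiveBLAzer B/G FRET substrate was added and read after 2 h at room temperature.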

[15] = cAMP Responsive Elements (CRE) small molecule antagonists, cell-based qHTS assay (AID 1963591; active = well fitted inhibition curve with a large enough effect in the signal ratio in the repeat runs, not every such curve was filed as active; the % refers to the signal ratio)
Outline: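 Reporter line CRE-bla HEK 293T in dialyzed-FBS DMEM; cells preincubated 18 h, treated 3 h with compound plus NKH477 (0.25 uM final); LiveBLAzer FRET, 2 h RT.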

[16] = target: D(2) dopamine receptor (Homo sapiens) (UniProt P14416); test: Dopamine D2 receptor (DRD2) small molecule agonists, cell-based qHTS assay (AID 1963594); also: nearly all actives have a fitted effect of over 35% in size
Outline: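 HEK293 cells stably expressing DRD2 were cultured 24 h at 37 C, then given Ro20-1724 (0.1 mM final) and compounds for 10 min at room temperature. NKH477 (200nM) was then added for 30 min. cAMP was read by HTRF.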

[17] = target: D(2) dopamine receptor (Homo sapiens) (UniProt P14416); test: Dopamine D2 receptor (DRD2) small molecule antagonists, cell-based qHTS assay (AID 1963595; active = well fitted inhibition curve with a large enough effect in the signal ratio in the repeat runs, with a control signal flat; the % refers to the signal ratio)
Outline: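 Readout: HTRF cAMP, cAMP-d2 competing with cellular cAMP for anti-cAMP cryptate, read after 1 h. Cells: DRD2-HEK293. Conditions: 0.1 mM Ro20-1724, 12 nM quinpirole, 200 nM NKH477, 30 min RT.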

[18] = p53 small molecule agonists, cell-based qHTS assay (AID 1963582; active = well fitted activation curve with a large enough effect in the signal ratio in the repeat runs, not every such curve was filed as active; the % refers to the signal ratio)
Outline: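 Measured: fluorescence from cleaved LiveBLAzer substrate. System: p53RE-bla cells, 16 h compound treatment at 37 C, 2 h substrate step at room temperature.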

[19] = target: Beta-2 adrenergic receptor (Homo sapiens) (UniProt P07550); test: Adrenergic beta2 receptor (ADRB2) small molecule antagonists, cell-based qHTS assay (AID 1963592); also: series mostly up to about 92 µM; nearly all actives have a fitted effect of over 50% in size
Outline: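 Assay format: CHO-ADRB2 cells, 18-20hr seeding at 37C/5% CO2, then compound plus 1nM isoproterenol agonist mix for 0.5hr RT. Homogeneous time-resolved fluorescence cAMP detection after 1hr, expressed as 665/615 nm ratio.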

[20] = p53 small molecule agonists, cell-based qHTS assay: qHTS cell viability counter screen (AID 1963581); also: nearly all actives have a fitted effect of over 45% in size
Outline: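 qHTS counter screen: 16 h compound exposure at 37 C of p53RE-bla HCT-116 cells (4,000 per well, seeded 5 h prior), cell viability by ATP luminescence.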

Chain of Gonadotropin-releasing hormone receptor (Homo sapiens) (P30968 whole entry, looked up): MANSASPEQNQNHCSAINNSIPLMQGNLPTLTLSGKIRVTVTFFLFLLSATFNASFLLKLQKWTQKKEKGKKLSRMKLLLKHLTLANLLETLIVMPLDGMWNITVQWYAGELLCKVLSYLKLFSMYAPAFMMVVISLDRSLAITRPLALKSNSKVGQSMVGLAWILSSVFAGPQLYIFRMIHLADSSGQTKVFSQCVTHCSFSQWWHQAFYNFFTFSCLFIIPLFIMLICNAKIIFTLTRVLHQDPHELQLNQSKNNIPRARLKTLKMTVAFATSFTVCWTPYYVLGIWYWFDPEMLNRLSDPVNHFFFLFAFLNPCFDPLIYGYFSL
Chain of Muscarinic acetylcholine receptor M1 (Homo sapiens) (P11229 whole entry, looked up): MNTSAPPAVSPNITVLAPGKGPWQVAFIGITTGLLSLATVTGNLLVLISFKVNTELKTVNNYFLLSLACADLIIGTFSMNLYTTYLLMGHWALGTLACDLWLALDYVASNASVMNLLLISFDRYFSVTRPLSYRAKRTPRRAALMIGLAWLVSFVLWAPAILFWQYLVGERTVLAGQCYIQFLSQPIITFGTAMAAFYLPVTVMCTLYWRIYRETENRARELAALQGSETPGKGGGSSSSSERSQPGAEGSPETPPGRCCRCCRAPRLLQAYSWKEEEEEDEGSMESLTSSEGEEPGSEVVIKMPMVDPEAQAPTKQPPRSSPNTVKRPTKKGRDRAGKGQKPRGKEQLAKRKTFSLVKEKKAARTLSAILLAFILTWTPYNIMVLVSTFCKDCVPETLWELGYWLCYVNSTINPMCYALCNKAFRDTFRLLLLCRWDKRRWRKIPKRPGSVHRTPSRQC
Chain of D(2) dopamine receptor (Homo sapiens) (P14416 whole entry, looked up): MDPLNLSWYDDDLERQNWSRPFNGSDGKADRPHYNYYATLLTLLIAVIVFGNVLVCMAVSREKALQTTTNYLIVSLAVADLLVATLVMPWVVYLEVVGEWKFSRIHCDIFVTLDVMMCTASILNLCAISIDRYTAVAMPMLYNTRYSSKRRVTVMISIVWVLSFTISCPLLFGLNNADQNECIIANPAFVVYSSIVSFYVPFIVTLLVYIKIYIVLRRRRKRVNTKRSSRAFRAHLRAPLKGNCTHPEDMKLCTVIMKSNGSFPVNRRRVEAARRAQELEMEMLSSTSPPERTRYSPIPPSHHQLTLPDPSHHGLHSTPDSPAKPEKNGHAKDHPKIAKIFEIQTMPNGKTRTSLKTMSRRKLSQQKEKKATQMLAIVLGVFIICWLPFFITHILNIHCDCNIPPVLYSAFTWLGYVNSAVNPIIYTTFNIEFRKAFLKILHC
Chain of KiSS-1 receptor (Homo sapiens) (Q969F8 whole entry, looked up): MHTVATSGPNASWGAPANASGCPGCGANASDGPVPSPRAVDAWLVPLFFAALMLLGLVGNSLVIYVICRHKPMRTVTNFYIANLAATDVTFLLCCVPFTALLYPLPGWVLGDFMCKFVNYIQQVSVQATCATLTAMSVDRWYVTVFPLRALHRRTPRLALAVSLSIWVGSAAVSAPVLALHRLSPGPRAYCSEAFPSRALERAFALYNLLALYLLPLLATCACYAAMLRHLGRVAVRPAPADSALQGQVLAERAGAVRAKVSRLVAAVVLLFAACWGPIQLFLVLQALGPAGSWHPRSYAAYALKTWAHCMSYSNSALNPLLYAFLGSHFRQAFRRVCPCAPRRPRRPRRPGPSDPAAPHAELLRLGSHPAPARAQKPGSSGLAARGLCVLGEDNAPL
Chain of 5-hydroxytryptamine receptor 2A (Homo sapiens) (P28223 whole entry, looked up): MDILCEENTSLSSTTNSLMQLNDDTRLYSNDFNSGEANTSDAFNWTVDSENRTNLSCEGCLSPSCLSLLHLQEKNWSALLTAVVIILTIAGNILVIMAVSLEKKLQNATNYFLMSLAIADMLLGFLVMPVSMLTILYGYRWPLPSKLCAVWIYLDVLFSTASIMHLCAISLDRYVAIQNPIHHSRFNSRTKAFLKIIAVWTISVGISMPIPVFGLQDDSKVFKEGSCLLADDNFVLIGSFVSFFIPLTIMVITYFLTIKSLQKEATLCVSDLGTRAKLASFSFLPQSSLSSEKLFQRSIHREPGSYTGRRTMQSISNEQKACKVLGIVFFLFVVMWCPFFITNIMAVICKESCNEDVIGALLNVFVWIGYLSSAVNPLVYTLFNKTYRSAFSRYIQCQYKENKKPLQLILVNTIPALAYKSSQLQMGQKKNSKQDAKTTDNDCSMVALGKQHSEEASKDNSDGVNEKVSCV
Chain of Beta-2 adrenergic receptor (Homo sapiens) (P07550 whole entry, looked up): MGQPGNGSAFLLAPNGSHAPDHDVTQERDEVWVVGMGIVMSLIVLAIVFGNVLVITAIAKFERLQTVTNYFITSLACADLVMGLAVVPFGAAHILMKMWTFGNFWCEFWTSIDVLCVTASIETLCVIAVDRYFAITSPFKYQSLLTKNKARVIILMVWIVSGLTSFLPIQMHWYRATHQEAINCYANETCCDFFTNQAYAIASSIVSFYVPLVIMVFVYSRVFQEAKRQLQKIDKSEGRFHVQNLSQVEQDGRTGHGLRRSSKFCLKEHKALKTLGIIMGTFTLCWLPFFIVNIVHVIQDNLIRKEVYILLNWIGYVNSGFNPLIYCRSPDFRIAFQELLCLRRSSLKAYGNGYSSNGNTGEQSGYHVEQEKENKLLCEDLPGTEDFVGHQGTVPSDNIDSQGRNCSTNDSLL

Structure (SMILES) | Potency [1] | Potency [2] | Potency [3] | Potency [4] | Potency [5] | Potency [6] | Potency [7] | Potency [8] | Potency [9] | Potency [10] | Potency [11] | Potency [12] | Potency [13] | Potency [14] | Potency [15] | Potency [16] | Potency [17] | Potency [18] | Potency [19] | Potency [20]
SCc1ccco1 | inactive | 68.6 µM (active) | inactive | inactive | inactive | inactive | inactive | inactive | inactive | inactive | inactive | inactive | inactive | inactive | inactive | inactive | inactive |  |  | 
CCOC(=O)NC(C)(C)Cc1ccc(Cl)cc1 | inactive | inactive | inactive | inactive | inactive | inactive | inactive | inactive | inactive | inactive | inactive | inactive | inactive | inactive |  | inactive | inactive | inactive | inactive | 
CCC1(c2ccccc2)C(=O)N=C(O)NC1=O (stereo not given) | inactive | inactive | inactive | inactive | inactive | inactive | inactive | inactive | inactive |  |  |  |  | inactive |  | inactive | inactive | inactive | inactive | 
C/C(=C\c1ccccc1)[N+](=O)[O-] | 30.6 µM (active) | 15.4 µM (active) | inactive | inactive | inactive | inactive | inactive | inactive | 36.3 µM (active) | inactive | inactive | inactive | inactive |  | inactive | inactive | inactive | inactive | inactive | 
COc1ccc(C(c2ccc(OC)cc2)C(Cl)(Cl)Cl)cc1 | 19.2 µM (active) | 27.1 µM (active) | inactive | inactive | inactive | inactive | inactive |  | inactive | inactive | inactive |  | inactive |  |  |  |  |  | inactive | inactive
